Each structure is given as a SMILES string. Activity calls are given as the source filed them.

Test [1] is described as follows: small molecules captured by biotinylated probe aFSTL3 – biochemical, small-molecule microarray, fluorescence 635/667, stem cell growth factor project, primary screen (AID 1064).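 Further: measures binding of the biotinylated anti-FSTL3 antibody to printed compounds.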 Particulars: higher = more signal.
The nature of test [2]: binders from COS7 lysate, DM2A8 probe, primary screen, torsin A project, cell lysate, small-molecule microarray, fluorescence 635/667 (AID 1065). Particulars: higher = more signal, COS7 lysate expressing mutant human TOR1A.
Test [3] is described as follows: small molecules captured by biotinylated probe aFGF2 – biochemical, small-molecule microarray, fluorescence 635/667, stem cell growth factor project, primary screen (AID 1067).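 Further: measures binding of biotinylated aFGF2 protein to printed compounds on slides; z-score merges feature fluorescence and signal-to-noise across triplicate slides.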 The following applies: higher = more signal.
The nature of test [4]: small molecules captured by biotinylated probe aFGF10 – biochemical, small-molecule microarray, fluorescence 635/667, stem cell growth factor project, primary screen (AID 1071).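 Further: score merges 667 nm spot intensity and signal to noise from triplicate slides.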 Particulars: higher = more signal.
Test [5] deals with Neurogenic locus notch homolog protein 2 (Homo sapiens) (UniProt Q04721). The experiment in a line: small molecules binding Notch2 protein – biochemical, small-molecule microarray, 635 nm fluorescence, stem cell growth factors, primary screen (AID 1073). Particulars: higher = more signal.
Neurogenic locus notch homolog protein 2 (Homo sapiens), sequence (Q04721 whole entry, looked up, canonical isoform): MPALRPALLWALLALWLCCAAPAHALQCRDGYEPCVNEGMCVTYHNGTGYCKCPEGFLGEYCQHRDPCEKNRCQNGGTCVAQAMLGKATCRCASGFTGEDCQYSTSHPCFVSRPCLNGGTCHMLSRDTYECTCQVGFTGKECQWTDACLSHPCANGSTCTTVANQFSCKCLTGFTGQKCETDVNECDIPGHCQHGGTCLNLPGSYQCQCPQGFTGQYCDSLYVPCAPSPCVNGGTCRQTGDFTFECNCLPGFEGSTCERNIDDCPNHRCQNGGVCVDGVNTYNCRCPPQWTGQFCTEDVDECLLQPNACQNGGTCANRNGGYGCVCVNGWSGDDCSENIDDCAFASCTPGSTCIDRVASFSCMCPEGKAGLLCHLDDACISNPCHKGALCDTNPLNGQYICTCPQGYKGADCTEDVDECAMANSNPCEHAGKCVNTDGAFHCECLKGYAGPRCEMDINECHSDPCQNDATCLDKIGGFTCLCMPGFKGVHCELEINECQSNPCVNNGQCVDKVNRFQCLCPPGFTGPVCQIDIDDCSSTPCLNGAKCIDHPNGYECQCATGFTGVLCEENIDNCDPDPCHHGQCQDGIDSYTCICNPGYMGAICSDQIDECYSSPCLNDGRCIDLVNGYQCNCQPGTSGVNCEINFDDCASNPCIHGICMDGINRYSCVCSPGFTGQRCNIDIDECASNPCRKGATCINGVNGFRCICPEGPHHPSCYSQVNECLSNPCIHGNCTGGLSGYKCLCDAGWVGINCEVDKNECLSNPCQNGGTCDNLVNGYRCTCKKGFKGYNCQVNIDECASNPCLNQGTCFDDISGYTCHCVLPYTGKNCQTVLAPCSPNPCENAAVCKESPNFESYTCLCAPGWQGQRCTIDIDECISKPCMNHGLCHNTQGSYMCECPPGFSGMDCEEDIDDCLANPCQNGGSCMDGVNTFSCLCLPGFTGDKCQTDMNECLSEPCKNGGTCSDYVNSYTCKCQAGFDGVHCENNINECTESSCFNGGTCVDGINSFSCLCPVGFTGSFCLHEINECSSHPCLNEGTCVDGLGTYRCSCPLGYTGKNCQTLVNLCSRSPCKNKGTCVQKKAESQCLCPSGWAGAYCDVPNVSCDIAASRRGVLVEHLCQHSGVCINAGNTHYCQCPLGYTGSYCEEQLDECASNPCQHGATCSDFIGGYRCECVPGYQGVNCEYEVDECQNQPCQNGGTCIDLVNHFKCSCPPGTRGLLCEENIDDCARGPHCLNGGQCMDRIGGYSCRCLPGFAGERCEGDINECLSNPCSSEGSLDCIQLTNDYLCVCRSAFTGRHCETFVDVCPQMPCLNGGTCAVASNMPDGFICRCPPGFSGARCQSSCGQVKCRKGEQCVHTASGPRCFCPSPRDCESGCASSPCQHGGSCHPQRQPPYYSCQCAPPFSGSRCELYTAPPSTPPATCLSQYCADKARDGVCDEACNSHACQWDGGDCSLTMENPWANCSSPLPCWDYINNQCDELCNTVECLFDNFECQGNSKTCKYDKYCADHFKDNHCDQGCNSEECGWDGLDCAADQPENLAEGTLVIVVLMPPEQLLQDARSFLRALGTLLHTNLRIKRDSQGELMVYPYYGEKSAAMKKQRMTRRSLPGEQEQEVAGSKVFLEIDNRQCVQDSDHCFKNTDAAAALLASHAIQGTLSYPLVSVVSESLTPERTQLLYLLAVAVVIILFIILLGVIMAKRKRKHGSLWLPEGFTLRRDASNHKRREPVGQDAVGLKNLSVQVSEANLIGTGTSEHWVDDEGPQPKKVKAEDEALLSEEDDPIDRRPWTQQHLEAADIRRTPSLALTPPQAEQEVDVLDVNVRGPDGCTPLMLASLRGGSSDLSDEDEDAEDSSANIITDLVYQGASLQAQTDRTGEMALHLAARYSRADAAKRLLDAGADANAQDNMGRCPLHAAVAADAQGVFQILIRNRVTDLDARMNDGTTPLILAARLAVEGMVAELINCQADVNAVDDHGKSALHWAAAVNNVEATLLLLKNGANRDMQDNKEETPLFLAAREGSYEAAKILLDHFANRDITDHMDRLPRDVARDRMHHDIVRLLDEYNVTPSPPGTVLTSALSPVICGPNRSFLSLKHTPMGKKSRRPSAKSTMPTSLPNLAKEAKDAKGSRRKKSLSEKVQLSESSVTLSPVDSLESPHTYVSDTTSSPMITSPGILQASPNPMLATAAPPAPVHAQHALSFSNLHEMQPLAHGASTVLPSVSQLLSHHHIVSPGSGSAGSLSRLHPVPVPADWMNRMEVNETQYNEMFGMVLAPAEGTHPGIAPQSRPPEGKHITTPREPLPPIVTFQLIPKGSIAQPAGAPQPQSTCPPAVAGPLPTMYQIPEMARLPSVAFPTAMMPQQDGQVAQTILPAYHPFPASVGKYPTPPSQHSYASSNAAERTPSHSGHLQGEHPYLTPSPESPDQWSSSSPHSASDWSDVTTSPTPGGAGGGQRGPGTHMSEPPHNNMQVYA
For test [6], the target named is Pro-neuregulin-1, membrane-bound isoform (Homo sapiens) (UniProt Q02297). The experiment in a line: small molecules binding neuregulin-1 protein – biochemical, small-molecule microarray, fluorescence 635/667, psychiatric disease protein project, primary screen (AID 1075).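 Further: score combines 667 nm spot fluorescence with signal to noise.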 The following applies: NRG1 binding, 635 nm fluorescence, higher = more signal.
Pro-neuregulin-1, membrane-bound isoform (Homo sapiens), sequence (Q02297 whole entry, looked up, the tested form may be a part, canonical isoform): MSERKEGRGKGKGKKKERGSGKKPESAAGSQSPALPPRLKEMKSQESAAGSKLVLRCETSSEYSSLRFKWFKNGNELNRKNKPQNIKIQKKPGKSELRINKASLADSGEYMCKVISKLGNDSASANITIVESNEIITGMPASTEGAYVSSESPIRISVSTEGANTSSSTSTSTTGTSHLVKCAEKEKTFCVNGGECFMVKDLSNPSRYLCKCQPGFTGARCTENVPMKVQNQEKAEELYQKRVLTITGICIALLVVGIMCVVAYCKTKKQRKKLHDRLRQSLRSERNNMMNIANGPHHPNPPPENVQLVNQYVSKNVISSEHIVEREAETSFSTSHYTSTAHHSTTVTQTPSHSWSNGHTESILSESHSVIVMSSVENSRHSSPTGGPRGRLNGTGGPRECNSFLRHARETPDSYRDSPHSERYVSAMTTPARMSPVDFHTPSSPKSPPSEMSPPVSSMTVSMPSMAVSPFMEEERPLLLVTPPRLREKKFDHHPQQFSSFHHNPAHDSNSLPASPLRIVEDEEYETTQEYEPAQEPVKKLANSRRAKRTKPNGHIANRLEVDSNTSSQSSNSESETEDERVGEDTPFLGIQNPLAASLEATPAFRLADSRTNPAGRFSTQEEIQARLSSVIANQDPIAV
Test [7] deals with Neuregulin-1 EGF-like domain. Kind of test: small molecules binding NRG1 EGF domain – biochemical, small-molecule microarray, 635 nm fluorescence, primary screen (AID 1081).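 Further: binding of the protein to compounds printed on small-molecule microarray slides.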 Particulars: higher = more signal.
Test [8] is described as follows: FRG1 expression reporter modulators in myotubes – cell-based, C2C12 myotubes, firefly/Renilla luciferase, luminescence, FRG1 inhibition for FSHD, primary screen (AID 1084). Particulars: FRG1 promoter luciferase, higher = more signal, called active from +8 up or from −8 down.
Test [9] can be described thus: small molecules captured by biotinylated probe aFST – biochemical, small-molecule microarray, fluorescence 635/667, stem cell growth factor project, primary screen (AID 1086).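 Further: score merges 667 nm fluorescence with signal-to-noise of each printed compound spot.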 Particulars: higher = more signal.
Test [10] in a line: binders of probe aHhip on microarray, primary screen, stem cell growth factor project, biochemical, small-molecule microarray, fluorescence 635/667 (AID 1087).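 Further: score merges spot fluorescence at 667nm with spot signal to noise ratio.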 The following applies: higher = more signal.
The subject of test [11] is PRMT1 (protein arginine N-methyltransferase 1). The experiment in a line: small molecules binding arginine methyltransferase PRMT1 – biochemical, small-molecule microarray, 635 nm fluorescence, primary screen (AID 1088).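 Further: binding of Prmt1 protein to compounds spotted on small-molecule microarray slides.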 The following applies: higher = more signal.
Test [12] can be described thus: growth effects on S. cerevisiae YJM789 – YJM789 clinical isolate, OD600, 24 h, basal, primary screen (AID 1089).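 Further: growth of clinical yeast isolate S. cerevisiae YJM 789 seeded 1000 cells per well; test concentration not given here.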 Particulars: higher = more signal, called active from +8 up or from −8 down.
Test [13] is described as follows: S. pombe growth modifiers, basal conditions – strain 972, OD600, 24 h, no modulator, primary screen (AID 1090).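 Further: basal condition with compound alone and no growth modifier present; test concentration not given here.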 Particulars: S. pombe 972 growth, higher = more signal, called active from +8 up or from −8 down.
Test [14] can be described thus: budding yeast growth modifiers under rapamycin – strain BY4716, OD600, 96 h, primary screen (AID 1091). Further: test concentration not given here. The following applies: S. cerevisiae BY4716 + rapamycin, higher = more signal, called active from +8 up or from −8 down.
For test [15], the target named is Torsin-1A-interacting protein 2 (Homo sapiens) (UniProt Q8NFQ8). Kind of test: small molecules binding lysate-expressed LULL1 – cell lysate, human LULL1 lysate, 635/667 nm fluorescence, primary screen (AID 1092).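 Further: probe is lysate of COS7 cells overexpressing human LULL1; score merges per-feature 667 nm fluorescence with signal-to-noise.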 Particulars: small-molecule microarray, hLULL1 lysate binding, 635 nm fluorescence; higher = more signal.
Torsin-1A-interacting protein 2 (Homo sapiens), sequence (Q8NFQ8 whole entry, looked up): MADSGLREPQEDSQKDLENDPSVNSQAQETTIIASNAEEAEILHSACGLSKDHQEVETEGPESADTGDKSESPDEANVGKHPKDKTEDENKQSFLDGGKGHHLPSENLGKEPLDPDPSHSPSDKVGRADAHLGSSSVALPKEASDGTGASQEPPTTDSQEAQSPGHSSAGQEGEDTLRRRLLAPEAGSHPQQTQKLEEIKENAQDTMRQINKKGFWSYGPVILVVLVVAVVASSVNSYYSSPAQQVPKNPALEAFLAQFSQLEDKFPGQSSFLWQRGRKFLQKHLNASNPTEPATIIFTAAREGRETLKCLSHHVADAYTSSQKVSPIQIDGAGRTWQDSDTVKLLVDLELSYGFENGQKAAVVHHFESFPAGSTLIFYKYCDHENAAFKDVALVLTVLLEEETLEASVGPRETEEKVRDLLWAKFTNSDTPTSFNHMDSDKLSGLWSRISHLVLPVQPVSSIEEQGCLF
The nature of test [16]: optical density change of DRC41 E. coli – strain DRC41, OD650, 24 h, E. coli filamentation project, primary screen (AID 1093).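 Further: MC1000 strain lacking acrAB efflux and sulA so SOS filamentation is blocked; test concentration not given here.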 Particulars: E. coli DRC41 growth, higher = more signal, called active from +8 up or from −8 down.
The nature of test [17]: probe aLefty2 binding to arrayed compounds – biochemical, biotinylated probe, 635/667 nm fluorescence, primary screen (AID 1094).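 Further: score merges spot fluorescence near 667 nm with spot signal-to-noise ratio.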 The following applies: small-molecule microarray, higher = more signal.
The subject of test [18] is Noggin (protein binding on small-molecule microarray). Kind of test: small molecules binding Noggin protein – biochemical, 635/667 nm fluorescence, primary screen (AID 1095).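 Further: score merges 667 nm feature fluorescence with signal to noise over triplicate slides.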 Particulars: 635 nm fluorescence, higher = more signal.
In test [19] the target is Neurogenic locus notch homolog protein 3 (Homo sapiens) (UniProt Q9UM47). Kind of test: small molecules binding NOTCH3 protein – biochemical, 635/667 nm fluorescence, primary screen (AID 1096). Particulars: small-molecule microarray, 635 nm fluorescence, higher = more signal.
The nature of test [20]: probe aEGFR binding to arrayed compounds – biochemical, biotinylated probe, 635/667 nm fluorescence, primary screen (AID 1097).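 Further: probe is a biotinylated anti-EGFR antibody binding compounds printed on slides; score combines fluorescence near 667 nm and signal to noise of each spot.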 The following applies: small-molecule microarray, higher = more signal.

Consider `O=C(CS)NCCCCCCNC(=O)[C@H]1C[C@H]2C(=O)NCC(=O)N2[C@H]1c1ccc(O)cc1`, for which the composite z-score in [1] was 0.249; in test [2], -0.465; in test [3], -0.137; in [4], 0.263; in test [5], -0.355; in [6] it was 1.22. Moreover, the composite z-score in test [7] was 1.32; in [9] it was -0.346; in test [10] it was 0.0201; in test [11], 0.16; in test [15], 1.46; in [17] it was -0.0903. Also, the composite z-score in [18] is 0.384; in test [19], 0.0288; in [20], -0.136. Further, the z-score is -0.348 (inactive) in test [8]; -0.408 (inactive) in test [12]; 0.0177 (inactive) in [13]; 0.505 (inactive) in test [14]; -0.449 (inactive) in [16].

For the compound `CC(C)(C)OC(=O)CC[C@@]1(C(=O)NCCN2CCOCC2)N=C(c2ccc(OCCCO)cc2)O[C@@H]1c1ccccc1`, the composite z-score in test [1] was 1.11; in [2], 1.4; in [3] it was 0.0189; in [4] it was 0.262; in test [5], 1.28; in test [6] it was 1.75. Further, the composite z-score worked out at 1.2 in test [7]; 0.972 in test [9]; 0.167 in test [10]; 1.57 in [11]; 3.1 in [15]; 0.37 in test [17]. Further, the composite z-score in [18] is 0.755; in test [19] it was 0.807; in [20], 0.285. Moreover, the z-score is 0.951 (inactive) in test [8]; -0.444 (inactive) in [12]; 0.0418 (inactive) in test [13]; -0.552 (inactive) in test [14]; 1.03 (inactive) in test [16].

On to `[N-]=[N+]=NCc1ccccc1C[C@]1(C(=O)NCCN2CCOCC2)N=C(c2ccc(OCCCO)cc2)O[C@H]1c1ccccc1N=[N+]=[N-]`, for which the composite z-score in test [1] amounted to 0.446; in test [2], 0.57; in test [3], 0.0618; in [4], 0.855; in test [5] it was 1.57; in test [6], 1.6. The composite z-score was 1.29 in test [7]; 1.25 in test [9]; -0.236 in test [10]; 1.56 in test [11]; 2.73 in test [15]; 0.149 in test [17]. In addition, the composite z-score is -0.0313 in test [18], 1.1 in test [19] and 0.0488 in [20]. Moreover, the z-score in [8] was -0.653 (inactive); in test [12] it was -0.886 (inactive); in [13], 0.246 (inactive); in [14], 2.86 (inactive); in [16], 1.16 (inactive).

Take `O=C1O[C@@H](c2ccccc2)[C@@H](c2ccccc2)N2[C@@H](c3ccccc3OCCO)[C@]3(C(=O)Nc4ccc(C#CC5(O)CCCCCC5)cc43)[C@@H](C(=O)Nc3nc4ccccc4s3)[C@H]12`: the composite z-score was -0.508 in [1]; 0.984 in [2]; -0.0113 in test [3]; 0.895 in test [4]; 1.22 in test [5]; 0.678 in [6]. The composite z-score stood at 1.11 in [7]; 0.806 in test [9]; 1.22 in [10]; 1.56 in test [11]; 2.19 in [15]; 0.01 in [17]. The composite z-score in [18] is 1.33; in [19], 1.06; in test [20] it was 1.01. Moreover, the z-score in [8] is -0.0944 (inactive); in [12], 1.39 (inactive); in [13], 1.96 (inactive); in [14] it was 3.42 (inactive); in test [16], 0.0499 (inactive).

For the compound `O=C1C2C=CC(C(O)c3ccc(-c4ccccc4)s3)N(n3cnnc3)C2C(=O)N1Cc1ccccc1` (stereo not given), the composite z-score in test [1] is 0.0626; in [2] it was -0.0982; in test [3], -0.083; in [4], -0.0152; in test [5] it was 0.207; in [6], 0.802. Further, the composite z-score in test [7] was 1.04; in test [9] it was 0.415; in test [10], -0.0645; in test [11], 0.147; in [15], 1.77; in [17], -0.0823. Also, the composite z-score in test [18] is -0.0489; in test [19], 0.225; in test [20], -0.0716. The z-score in test [8] is 0.545 (inactive); in [12], -0.466 (inactive); in [13] it was -11.7 (active); in test [14] it was -0.0238 (inactive); in test [16], -0.485 (inactive).

For the origin of these results see PubChem BioAssay.
